# ChEMBL document CHEMBL4513216, “Probing the Open Global Health Chemical Diversity Library for Multistage-Active Starting Points for Next-Generation Antimalarials” (ACS Infect Dis, 2020)
# Among all 69,000 compounds or so, about 8,600 (12%) showed an effect of 50% or more. The entries come from a sample that favours strong results as a whole.
# Tested on: Plasmodium berghei
# Assay: Screen against P. berghei liver stage (PbLuc), transformed with Luciferase, at 10uM
# Type: functional, HepG2
# Conditions: tested at 10 uM
row,SMILES,INHIBITION
1,O=C(CCC1CCCO1)NCCCC(=O)Nc1ccc(Cl)cc1 (stereo not given),36.8%
2,CC(C)(C)c1ncc(C(=O)NC(C(N)=O)c2ccccc2)s1 (stereo not given),3.15%
3,O=S1(=O)NC2(CCCN(Cc3ccc(F)cc3)C2)COc2ccccc21 (stereo not given),0.207%
4,CC(=O)C(C)CC(=O)N(Cc1cccc(C)c1)C(C)C (stereo not given),68.4%
5,Cc1csc(CN2C[C@@H]3CN(S(C)(=O)=O)CCO[C@@H]3C2)n1,33.1%
6,Cc1csc(NC(=O)c2cnc(C3CCNCC3)cn2)n1,24.4%
7,Cc1cc(C)c(CNC(=O)N2CCN(c3ccccn3)CC2)c(=O)[nH]1,9.4%
8,Cc1nccnc1N1CC[C@@H](NC(=O)c2cnccn2)[C@H](O)C1,-3.19%
9,Cc1cc(NC(=O)C(C)Oc2ccc3c(c2)OCO3)no1 (stereo not given),14.6%
10,CCOC1CCN(C(=O)NCc2cccc(-n3cccn3)c2)CC1,1.98%
11,c1ccc(CC2CCN(Cc3ccnc(-c4cccnc4)n3)CC2)cc1,50%
12,CO[C@H]1CN(S(=O)(=O)c2ccc(C)cc2)C[C@@]12CCCO2,16.5%
13,Fc1ccc(CN2CCC3(CC2)CCN(Cc2nccs2)CC3)cc1,42.6%
14,COCCN1CCc2cc(C(=O)O)c(-c3ccoc3)nc2CC1,42.7%
15,Cc1ncnc2c1CCN(C(=O)Cc1ccccn1)CC2,14.1%
16,CCSc1ncc(CN2CCN(c3ccc(C#N)cc3)C(=O)C2)cn1,3.73%
17,COc1cc(S(=O)(=O)N2CCc3cc(Br)ccc32)cc(C(=O)O)c1OC,62.6%
18,Nc1cc2c(nn1)CCN(C(=O)c1cccc3c1OCO3)C2,-16%
19,CC(CN1CCC2(CC1)N=C(c1cccnc1)NC2=O)c1ccccc1 (stereo not given),70.1%
20,COC(=O)C(C)(C)S(=O)(=O)c1ccc(Br)cc1,-1.15%
21,Cn1cnc(S(=O)(=O)N2C[C@H]3CN(Cc4ccccn4)C[C@H]3C2)c1,76.4%
22,CN(C)[C@@H]1CCN(C(=O)Cc2ccc(F)cc2)[C@H]1Cc1ccncc1,15.9%
23,COc1c(C2CC(=O)Nc3[nH]ncc32)cc2c(c1OC)OCO2 (stereo not given),7.38%
24,CCSc1ccc(C(C)NC(=O)CNS(C)(=O)=O)cc1 (stereo not given),51.7%
25,CN(Cc1ccccc1)C(=O)Cn1nc(N2CCSCC2)ccc1=O,-22.9%
26,CC(O)CN1CCc2[nH]nc(C(c3ccccc3)c3ccccc3)c2C1 (stereo not given),-12.1%
27,NC(c1ccc(F)cc1)c1cccs1 (stereo not given),55%
28,COC(=O)CN1CCCN(C(=O)CCOc2cccc(C)c2C)CC1,29.7%
29,Cc1nc(C)n(CC2CCCN2CC(=O)Nc2c(C)n[nH]c2C)n1 (stereo not given),29.305%
30,CN(C)S(=O)(=O)N1C[C@@H]2C[C@H](C(=O)NCc3ccccc3)[C@H](C1)O2,21.5%
